An excerpt weighted towards active compounds, which were near 3.6% of everything screened.
Pf apPOL inh – Pf-apPOL DNA polymerase inhibition. Recombinant Pf-apPOL, molecular beacon fluorescence, 1.5 h. inhibition, % at 10 µM. 210,000 tested, 0.25% active
mHTT-CaM PPI inh – disrupts binding of mutant huntingtin to calmodulin | AlphaScreen His-mHTT/GST-CaM binding, luminescence | inhibition, % at 15 µM | 190,000 tested, 3.6% active;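 also: 0% = both proteins with DMSO and 100% = one protein alone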
* = called active by the depositor; . = no result given; ! = repeats disagree. Rule as the data show it: active = inhibition above about 50%; inactive = the rest.

SMILES	Pf apPOL inh	mHTT-CaM PPI inh
O=C1C2=C(Nc3ccccc3SC2c2ccccc2[N+](=O)[O-])c2ccccc21 (configuration not stated)	3	53*
O=C(NCc1csc(C2CCCN(S(=O)(=O)c3ccc(F)c(F)c3)C2)n1)C1CC1 (configuration not stated)	-2	14
COCC(=O)Nc1ccc(Nc2ccc(-n3cccn3)nn2)cc1	-2	99*
O=C1CCCC(=O)N1c1ccc(O)cc1	-4	4
Cc1cc2c(=O)n(CC(=O)Nc3ccc(F)cc3Cl)ccc2s1	2	-8
O=C1C([N+](=O)[O-])=C(O)c2cccc3cccc1c23	70*	.
CC1Cc2ccccc2N1C(=O)c1ccc2nc(N3C(=O)CCC3=O)sc2c1 (configuration not stated)	-5	52*
Cc1cc(C)cc(-n2ccnc(NC(=O)c3ccccn3)c2=O)c1	-16	74*
Cc1cc(C)nc(SC(C(=O)O)c2ccccc2)n1 (configuration not stated)	-2	0
COc1ccc(N2CCN(CCNC(=O)c3ccc(Br)o3)CC2)cc1	-2	-6
O=C(NCCc1csc(C2CCCN(C(=O)c3cnccn3)C2)n1)C1CC1 (configuration not stated)	-3	-5
Cc1cc(C)cc(S(=O)(=O)NCCC2CCN(C(=O)c3ccccc3)CC2)c1	-5	27
CC(=O)N1CCc2ccccc2C1C(=O)N1CCN(c2cccc(Cl)c2)CC1 (configuration not stated)	-3	78*
O=C(CSC1CCCC1)N1CCN(c2ccc(-c3ccccn3)nn2)CC1	-7	100*
CCOC1=NN(c2ccc([N+](=O)[O-])cc2)C(=O)/C1=C/c1ccccc1OCC	2	22
CC(C)c1cc(C2CCCN2Cc2cc(Cl)ccc2O)on1 (configuration not stated)	4	-30
CCOc1ccc(CN2CCC(C)(O)C(N3CCCC3)C2)cc1 (configuration not stated)	-1	2
COc1ccc(N2CC(c3nnc(NC(=O)c4cccc(Cl)c4)o3)CC2=O)cc1 (configuration not stated)	-2	56*
COc1ccc(Cl)cc1NC(=O)C(Cc1ccccc1)N1C(=O)C2C3C=CC(C3)C2C1=O (configuration not stated)	-2	51*
Cc1cc(Sc2ncnc(N)c2[N+](=O)[O-])nc(C)n1	-1	-2
CCC(=O)NC(c1ccc(C)cc1)c1cc([N+](=O)[O-])c2cccnc2c1O (configuration not stated)	-5	100*
COc1cc2nc(COc3ccccc3[N+](=O)[O-])oc(=O)c2cc1OC	-2	2
O=C(CSc1cccs1)Nc1nccs1	.	-1
CCOc1ccc(-c2csc(=Nc3ccccc3)n2CCN2CCOCC2)cc1	-3	22
COc1ccc(-c2cn3nc4c(nc3n2)[nH]c2ccc(OC)cc24)cc1	-2	24
SMILES	Pf apPOL inh	mHTT-CaM PPI inh
COc1ccc(OC)c(N2CCN(Cc3ccccc3F)C(C)C2=O)c1 (configuration not stated)	0	22
COc1ccc(N2C(=O)CC(Sc3nc4ccccc4s3)C2=O)cc1 (configuration not stated)	-8	29
N#CC1=C(N)SC(N)=C(C#N)C1c1ccc(Cl)cc1Cl	-8	8
Cc1ccc(C2=NNC(c3ccc(F)cc3)S2)cc1 (configuration not stated)	.	62*
CN(C)S(=O)(=O)c1ccc2c(c1)C(=NO)c1cc(S(=O)(=O)N(C)C)ccc1-2	0	-1
O=C(c1ccc(OCC2CCCN(C(=O)C3CCCC3)C2)cc1)N1CCCCC1 (configuration not stated)	96*	4
O=C(NCc1cc(F)cc(F)c1)c1ccc(-c2cccs2)nc1	0	-11
Cc1ccc(OCc2nnc(SCC(=O)NCc3ccccc3)o2)cc1	-3	-1
CCN(CCNC(=O)C1CCCN(c2cn[nH]c(=O)c2)C1)c1cccc(C)c1 (configuration not stated)	-2	23
Cc1ccc(C)n1CCN1CCN(S(=O)(=O)c2cc(Br)c(Br)s2)CC1	-1	.
Nc1ccccc1NCCOc1ccccc1	2	79*
Cc1ccc(-n2nc(C)c(/C=C/c3onc(C)c3[N+](=O)[O-])c2C)c(C)c1	-9	0
CCCCN(CCCC)Cc1cc(=O)oc2ccc3ccccc3c12	-3	-24
CCOc1ccc(C2(c3ccc(O)cc3)CCCCC2)cc1	-2	86*
CCC(=O)N1CCN(c2ccc(C)c(Cl)c2)C(=O)C1C (configuration not stated)	-2	-2
O=C(Nc1ccc(S(=O)(=O)N2CCCC2)cc1)c1cccs1	2	-12
COc1ccc(N2CCN(c3ncc4c(n3)CCN(Cc3ccccc3OC)C4)CC2)cc1	-5	53*
CC(=O)Nc1ccc(S(=O)(=O)Nc2ccc(C)cc2Br)cc1	-7	-2
COc1ccc(CN2COc3ccc4c(c3C2)OC(=Cc2cc(OC)c(OC)c(OC)c2)C4=O)cc1	-25	26
O=C(Nc1nc2ccccc2n1CCN1CCCCC1)c1ccccc1	-3	34
CCN(CC)c1ccc(Nc2nc(-c3c(C)nc4ccccn34)cs2)cc1	64*	97*
